Test results reported in PubChem BioAssay (NCATS).
Values without a mark were called inactive. Records with an inconclusive call do not appear. A call without a number means that no potency is given here. The source made the active and inactive calls. Unless noted, calls come from the whole dose curve; as a rule, active = well fitted inhibition curve with a large enough effect; inconclusive = small, poorly fitted or top-dose-only effect; inactive = no such curve, though single readings can be large or run the other way. Peptide text beside a SMILES is read from it.

Each compound was assayed against Glucocorticoid receptor (Homo sapiens) (UniProt P04150) (assay: GR-GFP Redistribution (AID 450;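 active = compounds whose dose series gives a full or clear partial fitted curve of increased nuclear translocation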; note: potency is the fitted concentration of half-maximal effect)). Conditions: U2OS GR-GFP nuclear translocation, laser cytometry, 2 h.
Glucocorticoid receptor (Homo sapiens), sequence (P04150 whole entry, looked up, the tested form may be a part): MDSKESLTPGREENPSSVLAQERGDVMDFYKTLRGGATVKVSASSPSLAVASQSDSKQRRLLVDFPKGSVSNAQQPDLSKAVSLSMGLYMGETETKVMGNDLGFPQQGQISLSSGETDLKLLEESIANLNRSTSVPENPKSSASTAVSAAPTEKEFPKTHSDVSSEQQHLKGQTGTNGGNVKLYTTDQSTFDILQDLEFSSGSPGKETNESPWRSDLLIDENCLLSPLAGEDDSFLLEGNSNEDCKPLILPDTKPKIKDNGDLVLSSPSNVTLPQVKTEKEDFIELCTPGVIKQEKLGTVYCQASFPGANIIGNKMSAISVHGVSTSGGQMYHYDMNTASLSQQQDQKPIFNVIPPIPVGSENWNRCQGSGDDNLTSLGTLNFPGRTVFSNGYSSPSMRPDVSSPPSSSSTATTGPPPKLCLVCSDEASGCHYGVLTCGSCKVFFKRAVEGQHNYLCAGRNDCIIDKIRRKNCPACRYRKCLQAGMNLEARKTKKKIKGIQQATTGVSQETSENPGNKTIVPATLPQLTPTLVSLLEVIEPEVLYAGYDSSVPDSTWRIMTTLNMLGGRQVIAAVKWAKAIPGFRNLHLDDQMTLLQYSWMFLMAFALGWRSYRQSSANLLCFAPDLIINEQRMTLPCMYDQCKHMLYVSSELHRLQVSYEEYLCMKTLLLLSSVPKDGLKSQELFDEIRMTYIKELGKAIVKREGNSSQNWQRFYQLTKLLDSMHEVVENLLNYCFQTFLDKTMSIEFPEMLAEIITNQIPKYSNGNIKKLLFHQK

Row | SMILES | Potency [µM]
1 | C/C(=C\CNc1ncnc2nc[nH]c12)CO | > 46
2 | CC/C=C\C[C@H]1C(=O)CC[C@@H]1CC(=O)O | > 46
3 | Nc1ncnc2c1nc(Br)n2[C@H]1O[C@H]2COP(=O)(O)O[C@H]2[C@@H]1O | > 46

These compounds were tested against Glucocorticoid receptor (Homo sapiens) (UniProt P04150) (assay: GR-EFC Redistribution (AID 451; calls by dose curve; note: potency is the fitted concentration of half-maximal effect)). Conditions: CHO-K1 GR-EFC translocation, beta-gal luminescence, 2 h.
Summary of the method: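 Translocation of GR-ED fusion to nuclear EA restores b-gal, read by luminescence after 1 h room-temperature detection. Engineered CHO-K1 biosensor cells, 1,000/well, exposed 2 h at 37 C to titrations up to 46 uM final.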

Row | SMILES | Potency [µM]
4 | C/C(=C\CNc1ncnc2nc[nH]c12)CO | > 46
5 | CC/C=C\C[C@H]1C(=O)CC[C@@H]1CC(=O)O | > 46
6 | COc1ccc2c(c1)N(C[C@@H](C)CN(C)C)c1ccccc1S2 | > 20.6
7 | Nc1ncnc2c1nc(Br)n2[C@H]1O[C@H]2COP(=O)(O)O[C@H]2[C@@H]1O | > 46

The compounds below were run against Mitogen-activated protein kinase 10 (Mus musculus) (UniProt Q61831) (assay: JNK3 AlphaScreen Assay (AID 530; active = well fitted curve in either direction with a large enough effect, not every such curve was filed as active;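 note: kinase came from lysate of stimulated human HepG2 cells; signal reports phosphorylation of biotinylated GST-cJun 1-79 at Ser73 with 10 µM ATP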)). Conditions: JNK3 lysate, c-Jun phosphorylation; series mostly up to 25.6 µM.
Summary of the method: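 Compound titrations were preincubated 15 minutes at room temperature with substrate, antibody and pre-activated JNK3-containing HepG2 lysate. Reactions were started with 10 uM ATP and stopped with EDTA-containing bead buffer for AlphaScreen detection.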

Row | SMILES | Potency
8 | C/C(=C\CNc1ncnc2nc[nH]c12)CO | inactive
9 | C[C@]1(c2ccccc2)OC(C(=O)O)=CC1=O | inactive
10 | CC/C=C\C[C@H]1C(=O)CC[C@@H]1CC(=O)O | inactive
11 | COc1ccc2c(c1)N(C[C@@H](C)CN(C)C)c1ccccc1S2 | inactive

What follows are compounds tested against 3',5'-cyclic-AMP phosphodiesterase 4B (Homo sapiens) (UniProt Q07343) (assay: qHTS Assay for Inhibitors of PDE-IV (AID 607; active = well fitted activation curve with a large enough effect in the main read-out, with a control signal flat, not every such curve was filed as active)). Conditions: HEK293 ACTOne CNG channel cells, membrane potential fluorescence; series mostly up to 22.9 µM.
3',5'-cyclic-AMP phosphodiesterase 4B (Homo sapiens), sequence (Q07343 whole entry, looked up): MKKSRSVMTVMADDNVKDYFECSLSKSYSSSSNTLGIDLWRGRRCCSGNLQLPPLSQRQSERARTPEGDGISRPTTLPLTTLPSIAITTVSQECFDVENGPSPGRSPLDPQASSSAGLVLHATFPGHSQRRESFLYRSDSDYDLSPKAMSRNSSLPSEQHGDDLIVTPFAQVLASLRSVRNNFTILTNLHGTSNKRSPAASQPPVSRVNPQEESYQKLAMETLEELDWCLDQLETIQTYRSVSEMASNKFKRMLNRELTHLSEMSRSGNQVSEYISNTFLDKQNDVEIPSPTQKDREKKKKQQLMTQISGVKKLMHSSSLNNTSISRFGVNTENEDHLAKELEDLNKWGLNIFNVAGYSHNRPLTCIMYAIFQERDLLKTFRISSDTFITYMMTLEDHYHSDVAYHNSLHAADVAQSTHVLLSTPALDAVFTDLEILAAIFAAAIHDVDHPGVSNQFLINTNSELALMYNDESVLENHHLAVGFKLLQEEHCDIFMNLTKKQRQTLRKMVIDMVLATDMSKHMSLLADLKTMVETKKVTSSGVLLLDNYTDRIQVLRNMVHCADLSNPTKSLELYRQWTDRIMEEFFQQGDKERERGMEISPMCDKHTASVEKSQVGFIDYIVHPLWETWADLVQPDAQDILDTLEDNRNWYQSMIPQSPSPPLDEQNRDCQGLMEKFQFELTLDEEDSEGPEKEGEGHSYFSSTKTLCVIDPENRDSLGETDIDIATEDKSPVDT
Summary of the method: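 Live HEK293 cells with a modified cyclic nucleotide-gated (CNG) channel report intracellular cAMP via membrane-potential dye fluorescence (ex 535/em 590 nm). Endogenous PDE-IV was targeted. Compounds were tested at up to 22.9 uM final; RO 20-1724 100 uM served as control.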

Row | SMILES | outcome
12 | C/C(=C\CNc1ncnc2nc[nH]c12)CO | inactive
13 | CC/C=C\C[C@H]1C(=O)CC[C@@H]1CC(=O)O | inactive
14 | COc1ccc2c(c1)N(C[C@@H](C)CN(C)C)c1ccccc1S2 | inactive

The compounds below were run against Cytochrome P450 3A4 (Homo sapiens) (UniProt P08684) (assay: qHTS Assay for Inhibitors and Substrates of Cytochrome P450 3A4 (AID 884; note: nearly all actives have a fitted effect of over 50% in size; note: potency is the fitted concentration of half-maximal effect)). Conditions: recombinant CYP3A4, Luciferin-PPXE luminescence; series mostly up to 57.1 µM.
Cytochrome P450 3A4 (Homo sapiens), sequence (P08684 whole entry, looked up): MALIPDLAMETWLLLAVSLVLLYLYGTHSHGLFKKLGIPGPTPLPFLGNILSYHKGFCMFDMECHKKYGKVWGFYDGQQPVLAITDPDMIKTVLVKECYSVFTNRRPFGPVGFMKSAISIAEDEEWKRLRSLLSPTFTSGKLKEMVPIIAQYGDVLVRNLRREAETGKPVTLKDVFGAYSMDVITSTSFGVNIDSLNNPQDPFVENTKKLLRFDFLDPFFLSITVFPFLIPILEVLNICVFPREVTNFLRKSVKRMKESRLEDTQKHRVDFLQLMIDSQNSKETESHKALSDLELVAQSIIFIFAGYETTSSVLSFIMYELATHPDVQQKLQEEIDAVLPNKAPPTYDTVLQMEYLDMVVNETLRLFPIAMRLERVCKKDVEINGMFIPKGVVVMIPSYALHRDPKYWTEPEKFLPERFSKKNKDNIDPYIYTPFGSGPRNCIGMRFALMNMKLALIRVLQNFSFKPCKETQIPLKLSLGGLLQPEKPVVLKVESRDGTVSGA
Summary of the method: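 20 nM human CYP3A4 with 25 uM Luciferin-PPXE (at KM) in 200 mM KPO4, preincubated 10 min with compound; NADPH regeneration started a 60 min RT reaction. Luciferin detected by luminescence, normalized to 57 uM ketoconazole as full inhibition.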

Row | SMILES | Potency
15 | CC1=C(CCC(=O)O)c2cc3nc(cc4[nH]c(cc5[nH]c(cc1n2)c(C)c5C(C)O)c(C)c4C(C)O)C(C)=C3CCC(=O)O (configuration not stated) | inactive
16 | C/C(=C\CNc1ncnc2nc[nH]c12)CO | inactive
17 | CCC(C)C(=O)OC1CCC=C2C=CC(C)C(CCC3CC(O)CC(=O)O3)[C@@H]21 (some centres not stated) | 20 µM (active)
18 | OCC1OC([S-])[C@H](O)C(O)C1O.[Au+] (some centres not stated) | inactive
19 | COC(=O)N/N=C/C1=C[N+](=O)c2ccccc2[N+]1=O | inactive
20 | CN1CC(=O)N=C1N | inactive
21 | CNC1CC(N)[C@H](O)[C@@H](O[C@@H]2OC(CO)C3OC4(OC(C(N)CO)C(O)C(O)C4O)O[C@@H]3[C@H]2O)C1O (some centres not stated) | inactive
22 | CC(=O)N[C@@H]1C(O)OC(CO)C(O)C1O (some centres not stated) | inactive
23 | O=C1OC(CO)C(O)C(O)C1O (configuration not stated) | inactive
24 | CC/C=C\C[C@H]1C(=O)CC[C@@H]1CC(=O)O | inactive
25 | COC(=O)C(Cc1ccccc1)NC(=O)C(N)CC(=O)O (stereo not drawn) (H-Asp-Phe-OMe; configuration not given here) | inactive
26 | CC1(C)SC2C(N3C(=O)C(c4ccccc4)NC3(C)C)C(=O)N2C1C(=O)O (configuration not stated) | inactive
27 | CC1CCC(C(C)C)C(=O)C1 (configuration not stated) | inactive
28 | CC(C)C1CCC(C(=O)NC(Cc2ccccc2)C(=O)O)CC1 (configuration not stated) | inactive
29 | COc1ccc2cc(C(C)CO)ccc2c1 (configuration not stated) | inactive
30 | CNC1C(OC2C(O[C@@H]3C(O)C(O)[C@@H](N=C(N)N)C(O)C3N=C(N)N)OC(C)[C@@]2(O)CO)OC(CO)C(O)C1O (some centres not stated) | inactive
31 | CC1C2CCC3C4CC=C5CC(N(C)C)CC[C@@]5(C)C4CC[C@@]32CN1C (some centres not stated) | inactive
32 | CN(C)CCc1c[nH]c2ccc(CC3COC(=O)N3)cc12 (configuration not stated) | inactive
33 | NCC1CCC(N)C(O[C@@H]2C(O)[C@H](O[C@H]3OC(CO)C(O)C(N)C3O)[C@@H](N)C[C@H]2N)O1 (some centres not stated) | inactive
34 | OCC1O[C@H](OC2C(CO)O[C@@](O)(CO)C2O)C(O)C(O)C1O (some centres not stated) | inactive
35 | CC1(C)OC2CO[C@]3(COS(N)(=O)=O)OC(C)(C)OC3C2O1 (some centres not stated) | inactive
36 | CN(C)CCCOC1C(C(O)CO)OC2OC(C)(C)O[C@@H]21 (some centres not stated) | inactive
37 | COc1cc(C2c3cc4c(cc3C(O[C@@H]3OC5COC(c6cccs6)OC5C(O)C3O)C3COC(=O)C23)OCO4)cc(OC)c1O (some centres not stated) | 6.31 µM (active)
